In ChEMBL document CHEMBL4513216, “Probing the Open Global Health Chemical Diversity Library for Multistage-Active Starting Points for Next-Generation Antimalarials” (ACS Infect Dis, 2020):
Out of some 69,000 compounds screened, about 8,600 (12%) showed an effect of 50% or more. Shown is part of a subset that was picked to be rich in strong results.

Tested on: Plasmodium berghei
Assay: Screen against P. berghei liver stage (PbLuc), transformed with Luciferase, at 10uM
Type: functional, HepG2
Settings: tested at 10 uM

SMILES | INHIBITION [%]
Cc1nonc1CN(C)c1nc(-c2ccco2)nc2c1CCN(C)CC2 | 75.4
Cc1ccc(=O)n(CC(=O)N(C)Cc2csc(-c3cccs3)n2)n1 | 5.23
CC[C@H](C)[C@H](N)C(=O)Nc1nc(-c2cnc(N(C)CCO)nc2)cs1 | -37.5
O=C(c1ccco1)N(CC(F)(F)F)C1CCOCC1 | 61.3
CC(Cn1cccn1)C(=O)N1CCC(Nc2cccnn2)CC1 (configuration not stated) | 53.7
CC(C)(C)C(=O)Cn1nc(C2CC2)cc(C(F)(F)F)c1=O | 77.6
Cn1cc(C(=O)N2CC[C@@H]3[C@@H]2CCN3Cc2cccc(C#N)c2)cn1 | 41.6
COc1ccc(C(CNC(=O)NCc2csc(C)n2)N(C)C)cc1 (configuration not stated) | 23.5
O=C(CCN1C(=O)CCC1=O)Nc1ccc(Oc2ccc(Cl)cc2)nc1 | 51.1
Cc1nc(C(=O)N(C)C)nn1-c1ccccc1C(C)C | 30.8
CC(C)(C(=O)N1CCCC(OCc2cccnc2)C1)n1cccc1 (configuration not stated) | 23.1
O=S(=O)(CCN1CCCCC1Cn1cncn1)c1ccccc1 (configuration not stated) | -8.11
CCS(=O)(=O)N1CCN(C(C)c2ccccc2OC)CC1 (configuration not stated) | 13.5
CN(Cc1ccc(F)c(F)c1)Cc1cc2c(cc1Br)OCCO2 | -30
COc1cccc(-n2nc(C(C)=O)c(C(C)=O)c2C)c1 | -17
CCN(CC)C(=O)COc1nc(C(C)C)no1 | 53.1
Cc1ccsc1CN(C)CCc1scnc1C | 46.9
NCC1Cc2cc(-c3nccc(N4CCC(O)CC4)n3)cc(Cl)c2O1 (configuration not stated) | 43.9
CCNC(=O)[C@@H]1C[C@H](NC(=O)c2cncnc2C)CN1Cc1ccsc1 | 22.6
Cc1cnn(CC2CCCN2C(=O)c2c(C)noc2C)c1 (configuration not stated) | 12.7
Cc1cc(CN2CCN(c3ccnc(-c4ccccc4)n3)CC2)no1 | 2.29
CCS(=O)(=O)N1CCc2ncnc(OC)c2CC1 | 79.2
Cc1nnc(SCCCNC(=O)c2ccc3c(c2)OCO3)s1 | 33.4

SMILES | INHIBITION [%]
CC1=NN(c2ccc(C(=O)OCCNC(=O)c3ccncc3)cc2)CC1 | -17.8
CC1CN(c2cc(CNCc3cccc4c3OCCO4)ccn2)CCO1 (configuration not stated) | -26.2
O=C(NCCN1CCCS1(=O)=O)c1scnc1Cl | 40.2
c1cc(COC[C@]23COC[C@H]2CN(Cc2ccncc2)C3)ccn1 | 43.9
CNc1nc(CNC(=O)Nc2cccc(Cl)c2OC)cs1 | 3.263
Cc1cc(SC(C)(C)C)ccc1NCC(=O)NC(N)=O | 32
CS(=O)(=O)N[C@@H]1CN(Cc2ccccc2)C[C@@H]2CCCO[C@@H]21 | -57.7
Cc1sc2nc(CCN)nc(N3CCN(S(C)(=O)=O)CC3)c2c1C | 67.5
CN(C)C(=O)N1CCC2(CC1)NC(=O)c1ccccc12 | -13.9
CC(NC(=O)NCCCN(C)S(C)(=O)=O)c1ccc(C#N)cc1 (configuration not stated) | 44.1
COc1ccc(CNC(Cc2cccs2)c2nc(C)c(C)s2)cc1OC (configuration not stated) | 30.4
Nc1nccc(C2CCN(CC3CC3)C2)n1 (configuration not stated) | 20.2
CCOCCNC(=O)C1CCC(=O)N(CCc2ccc(Cl)cc2)C1 (configuration not stated) | 42.5
Cc1cc(-c2c[nH]nc2C2CCCCN2C(=O)c2ccccc2)on1 (configuration not stated) | 23
Cc1ccc(CN2C[C@@H]3CCCO[C@@H]3[C@H](NC(=O)CC3CC3)C2)s1 | 49.3
CNC(=O)NC(=O)C(C)N1CCN(C2CCCC2)CC1 (configuration not stated) | 28.7
CNC(=O)CC1CC2(CCN(Cc3nccs3)CC2)c2ccccc21 (configuration not stated) | -0.113
CN(C)C(=O)N[C@@H]1CN(C2CCOCC2)[C@@H]2CCCO[C@@H]21 | 20.1
Cn1cc(C(=O)Nc2ccc3c(c2)N(C(=O)c2ccco2)CC3)nn1 | 20.1
Cc1nn2c(NC(=O)CSc3nccn3C)csc2nc1=O | 50.8
CNS(=O)(=O)c1ccc(CN2CCCC2c2ccc(F)cc2)cc1 (configuration not stated) | 51.3
Cc1cccnc1NC(=O)C1CSc2ncc(C)c(=O)n2C1 (configuration not stated) | -4.99
Cn1ncc2ccc(C3CCCN(C(=O)Cc4cccs4)C3)nc21 (configuration not stated) | 58.5

SMILES | INHIBITION [%]
CCc1nsc(N2CCCN(C(=O)COc3ccccc3)CC2)n1 | 53.8
Cn1ccnc1C(=O)N1CCC2(CCN2CC2CC2)C1 (configuration not stated) | 13.7
O[C@@H]1CC(CNCc2ccccn2)(COc2cccnc2)C[C@@H]1O (some centres not stated) | -36
Cc1c[nH]nc1C1CCN(C(=O)C2CCCC2)C1 (configuration not stated) | 65.7
CN(CCc1cccc2ccccc12)Cc1nc(N)nc(N(C)C)n1 | 90.3
C[C@@H]1CCC[C@H](C)N1CC(=O)N1CCc2[nH]c(-c3ccccc3)nc2C1 | 64.8
O=c1[nH]c2cn(-c3ccc(F)cc3)c(=O)n2n1Cc1cccc(Cl)c1 | 9.48
Cc1cccc(C(C(=O)N(C)CCc2cn[nH]c2)N(C)C)c1 (configuration not stated) | 42.6
Cc1ccc(N2CCO[C@H]3CN(Cc4cnn(C)c4)C[C@H]32)nn1 | 25.6
Cc1cnn(CC2CN(CC(=O)Nc3cc(C)on3)CCO2)c1 (configuration not stated) | 16.85
CC1=N[C@@]2(CC[C@@H]3CN(Cc4ccccc4F)C[C@@H]32)C(=O)N1C | 19.8
Fc1cnc(N2CC[C@@H]3CN(Cc4ccncc4)CCO[C@@H]3C2)nc1 | 8.85
CN(C)C(=O)COCC1CN(Cc2ccsc2)Cc2nccn2C1 (configuration not stated) | 46.2
CN(C)C(=O)CN1CCC2(COCc3cnc(-c4cccnc4)nc32)C1 (configuration not stated) | 69.3
COCCNc1ccc(CC2CCCN(c3ncccn3)C2)nn1 (configuration not stated) | 28.05
CO[C@@H]1CCN(Cc2cccc(C)n2)[C@@H]2CN(Cc3ccncc3)C[C@@H]21 | -64.5
Cc1ccc2c(n1)N(CC1CC1)CCN(S(=O)(=O)C1CC1)C2 | -63.5
CC(C)OCCN1CCN(C(C)c2nc(C3CC3)no2)CC1 (configuration not stated) | 33.6
CC(C)c1nc(CN2CCc3onc(-c4cccc(F)c4)c3C2)no1 | 84.1
COCC(=O)N1CCCC2(CCN(c3ccsc3)C2=O)C1 (configuration not stated) | 37
Cc1nnc(NCc2cccnc2OCC(F)(F)F)c(C#N)c1C | -0.18
O=c1[nH]c(COc2cccc(F)c2)nc2c1CCNC2 | 15.8
c1ccc(Cc2noc(CN3CCc4c(ncn4C4CC4)C3)n2)cc1 | 0.411

SMILES | INHIBITION [%]
COc1nc2c(cc1C(=O)NCc1noc(-c3ccco3)n1)CCC2 | 55
CCCC(C)C(=O)N1CCC(n2cccc2C(=O)OC)CC1 (configuration not stated) | 12.2
Cc1ccc(CN2CCC[C@]3(C(=O)O)CN(CC4CC4)C[C@@H]3C2)s1 | -27.6
Cc1sc2nc(C(F)(F)F)nc(N3CCN(C)CC3)c2c1C | 65.8
CCn1ncc(Nc2[nH]cnc3nc(C)nc2-3)c1C | 9
c1cncc(-c2nccc(CN3CCC(N4CCCCC4)CC3)n2)c1 | 17.1
Cn1cnc2c1CCN(CC(=O)NC1CCCCNC1=O)C2 (configuration not stated) | -7.72
Cc1nc(CN(C)C2CCN(CCc3ccccn3)C2)no1 (configuration not stated) | -41.6
CC(CNC(=O)c1cc(Cl)ccc1I)N1CCCC1 (configuration not stated) | 30.5
O=C1CC(c2ccncc2)C2(CCN(C(=O)c3cccc(F)c3)CC2)N1 (configuration not stated) | 11.3
Cc1cnc(N2CCC(OCCN3CCCCC3)C2)nc1C (configuration not stated) | 54.5
CCN(CC)C(CNC(=O)c1ccc(S(=O)(=O)NC)cc1)c1ccco1 (configuration not stated) | 6.12
CC(NC(=O)CN(C)S(C)(=O)=O)c1nnc2n1CCCCC2 (configuration not stated) | 38.6
COc1ccccc1C(=O)N1Cc2cc(C)ccc2OCC1CN(C)C (configuration not stated) | 60.3
Cc1nc(COC(=O)c2cccc3c2OCCO3)cs1 | 48.8
c1ccc(CN2CCCC2)c(CNc2cncc3nnnn23)c1 | -14.3
Cc1nc(C)n(CC2CCCCN2CC(=O)Nc2nnc(C)s2)n1 (configuration not stated) | 4.71
CCSCC(C)NCc1cc(-c2ccco2)on1 (configuration not stated) | 13.7
Cc1cc(C(=O)N2CCCC2c2noc(C(C)C)n2)c(C)o1 (configuration not stated) | 4.52
CCn1nc(C)cc1C(=O)NCc1nc(C)no1 | 17.5
Cc1nc(C)n(CC2CCCCN2Cc2cnc(C)s2)n1 (configuration not stated) | 30.6
COc1ccccc1C1CC(=O)Nc2c1c(=O)[nH]n2C1CCCC1 (configuration not stated) | 11.7
CC(C)CNC(=O)N1CCC2(CC1)OC(C(N)=O)Cn1ccnc12 (configuration not stated) | 39.4

SMILES | INHIBITION [%]
CCn1cc2c(n1)CN(CC1CC1)CC2COCC1CC1 (configuration not stated) | 19.3
Cc1nc(C)n(CC2CCCN(c3ncnc4c3CCC4)C2)n1 (configuration not stated) | 80.8
Cc1nc(N(C)C)ncc1C(=O)N[C@@H]1CCc2ccccc21 | 27.4
CCC(CCNC(=O)c1cc(C2CC2)nc2c1cnn2C)n1cccn1 (configuration not stated) | 9.55
Cc1ccc(CN2C[C@H](N(C)Cc3cncnc3)[C@H]3OCCC[C@H]32)o1 | -3.77
NC(=O)C1CCN(C(=O)NCc2cccnc2OC2CCCC2)C1 (configuration not stated) | 11.2
COCC1CN(Cc2ccoc2)Cc2cn(C)nc21 (configuration not stated) | 7.24
Cc1c[nH]nc1C1CCCN1Cc1ncc[nH]1 (configuration not stated) | -12.3
CC1=N[C@@]2(CC[C@@H]3CN(CC4CC4)C[C@@H]32)C(=O)N1CC(C)C | 74.2
COc1ccc(N2CCC(N3CCOC(C(F)(F)F)C3)CC2)cc1 (configuration not stated) | -25.2
O=c1oc2ccccc2n1CCCN1CCCC1c1ccc(O)cc1 (configuration not stated) | 6.61
CN1C(=O)CCC12CCC(NC(=O)NCc1cccnc1)CC2 (configuration not stated) | 28.5
CCn1nc(C)c2nnn(CC(=O)Nc3cccc(F)c3)c(=O)c21 | 15.9
O=C1CC(c2ccc(F)cc2)c2cnn(C3CCCC3)c2N1 (configuration not stated) | 70.2
COCCN1C[C@@H]2CN(c3cnccn3)C[C@@H]2C1=O | 14
O=C([C@H]1COC[C@H]2CN(C3CCCC3)C[C@H]21)N1CCCCO1 | 5.65
CCOc1c(F)cccc1C(=O)N(C)CCn1cccn1 | -27.6
Cc1cccc(N2CCN(CCC(=O)NCc3cccnc3)CC2)c1 | 27.6
CCN(CC)C(=O)c1ccn(COc2ccc(F)cc2)n1 | 1.04
Cc1cc(C(=O)N2CC[C@H]3[C@H]2CCN3S(C)(=O)=O)c(C)o1 | 39.4
